The supplement of paper PMC9399229
± gives the standard deviation of the averaged measurements. Over roughly 1,900 compounds, “relative cell viability (CellTiter-Glo), compound alone” has its median near 1; the lowest 2% begin near 0.16. The full list was thinned out, with the lowest values kept by preference.

test system: Hep3B; experiment: relative cell viability (CellTiter-Glo), compound alone (fraction); higher = more viable cells (less growth inhibition); details: cabozantinib 0 µM; 4 days

Row | SMILES | relative cell viability
1 | C[C@@H]1O[C@@H](O[C@H]2C[C@@H](O)[C@]3(CO)[C@H]4[C@H](O)C[C@]5(C)[C@@H](C6=CC(=O)OC6)CC[C@]5(O)[C@@H]4CC[C@]3(O)C2)[C@H](O)[C@H](O)[C@H]1O [Ouabain] | 0.103 ± 0.0012
2 | C[C@@H]1[C@H](O)[C@@H](C)/C=C/C=C/CC/C=C/C=C/C=C/C=C/[C@H](O[C@H]2O[C@@H](C)[C@H](O)[C@@H](N)[C@H]2O)C[C@@H]2O[C@](O)(C[C@@H](O)[C@H](O)CC[C@@H](O)C[C@@H](O)C[C@@H](O)CC(=O)O[C@H]1C)C[C@H](O)[C@H]2C(=O)O [Nystatin (Fungicidin)] | 1.06 ± 0.15
3 | CC(C)[C@]12O[C@H]1[C@@H]1O[C@]13[C@]1(O[C@H]1C[C@H]1C4=C(CC[C@@]13C)C(=O)OC4)[C@@H]2O [Triptolide (PG490)] | 0.179 ± 0.009
4 | O=C1C=CC[C@@H]2[C@H]3CCCN4CCC[C@@H](CN12)[C@@H]34 [Sophocarpine] | 1.02 ± 0.17
5 | Cn1cc(C2=C(c3cn(C4CCN(Cc5ccccn5)CC4)c4ccccc34)C(=O)NC2=O)c2ccccc21 | 1.29 ± 0.031
6 | CCOC(=O)c1cncn1[C@H](C)c1ccccc1 [Etomidate] | 1.24 ± 0.049
7 | CCN(Cc1ccc(Cl)nc1)/C(=C/[N+](=O)[O-])NC [Nitenpyram] | 0.914 ± 0.12
8 | c1ccc([C@@H]2C[C@H]2NC2CCNCC2)cc1 | 0.9895 ± 0.0065
9 | CCOc1ccccc1-n1c(C(C)N2CCN(C(=O)COc3ccc(Cl)cc3)CC2)nc2ccccc2c1=O (stereo not given) [Erastin] | 1.21 ± 0.063
10 | O=c1[nH]c2ccc(Cl)cc2c(N[C@@H]2CN3CCC2CC3)c1-c1nc2ccccc2[nH]1 | 0.13 ± 0.018
11 | CCN1CCN(C(=O)Cc2ccc(Nc3ncc(F)c(Nc4ccc(C(=O)Nc5ccccc5Cl)cc4)n3)cc2)CC1 [Aurora A Inhibitor I] | 0.328 ± 0.1
12 | CCN1CC2(OC(=O)c3ccccc3NC(C)=O)CCC(OC)C34C1C(CC23)C1(O)CC(OC)C2CC4C1(O)C2OC (stereo not given) [Lappaconite HBr] | 0.984 ± 0.092
13 | COc1cc([C@@H]2c3cc4c(cc3[C@H](O)[C@H]3COC(=O)[C@@H]23)OCO4)cc(OC)c1OC [Picropodophyllin (PPP)] | 0.7418 ± 0.0018
14 | C[C@H]1CCC/C=C/[C@@H]2C[C@H](O)C[C@H]2[C@H](O)/C=C/C(=O)O1 [Brefeldin A] | 0.111 ± 0.0018
15 | CN1CCc2cc3c(cc2C1C1OC(=O)c2c1ccc1c2OCO1)OCO3 (single isomer, unassigned; (+)) [(+)-Bicuculline] | 1.1 ± 0.094
16 | CC(C)OC(=O)[C@H](C)N[P@](=O)(CO[C@H](C)Cn1cnc2c(N)ncnc21)Oc1ccccc1 [Tenofovir Alafenamide (GS-7340)] | 1.12 ± 0.17
17 | [O-][n+]1ccccc1[S-].[O-][n+]1ccccc1[S-].[Zn+2] [Zinc Pyrithione] | 0.0193 ± 0.0014
18 | COC(=O)C1=CCCN(C)C1 [Arecoline] | 1.02 ± 0.074
19 | CN1CCN(c2nc3ccccc3nc2Cl)CC1 | 1.13 ± 0.04
20 | CN1[C@@H]2CC(O)C[C@H]1[C@@H]1O[C@@H]12 (stereo not given in full) [Scopine] | 1.05 ± 0.1
